This passage reports fold change, cell count and z-score results from PubChem BioAssay.

Assay [1] in a line: viability loss with induced miR-34 in A549 – imaging, A549 dox-inducible miR-34, nuclei and caspase counts, primary screen (AID 1347080). The settings on record: A549 miR-34 inducible, Hoechst nuclei count, 48 h.
Assay [2] is described as follows: MELAS cybrid and Rieske KO viability enhancers – cell-based, MELAS cybrids, Rieske KO mouse fibroblasts, CellTiter-Glo, primary screen (AID 1508586;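 active means mean z-score across replicates of 1.96 or higher in either the MELAS or the Rieske mutant cell line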;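 further: z relative to plate mean and SD of compound and empty wells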). The conditions noted are these: low glucose. (In general: Cellular ATP, detected with luciferase, serves as a proxy for viable cell number.)
[3] abbreviates: stronger effect = lower value, cell number ratio, induced over uninduced.
Where [4] appears, read: measured here: relative caspase fold change +Dox/-Dox.
The mark [5] stands for this setting: measured here: total cells with miR-34 induction, stronger effect = lower value.
Setting [6] is: measured here: total cells without miR-34 induction.
Where [7] appears, read: MELAS cybrid survival, CellTiter-Glo 48 h, stronger effect = higher value.
Where [8] appears, read: Rieske KO mouse fibroblast survival, CellTiter-Glo 72 h.

The source made the active and inactive calls.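 How the source made its calls, unless noted: active means compounds whose cell count with miR-34 switched on is under 0.7 times the count with it off; inactive means the rest.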
Further: test concentration not given here.

For the compound `CCCCNc1ncc(C(=O)NCc2ccc(-n3ccnc3)cc2)c(NC2CCC(O)CC2)n1` (stereo not given), the fold change in assay [1] (setting [3]) is 1.3 (inactive); in assay [1] (setting [4]) it was 0.249. Also, the cell count in assay [1] (setting [5]) is 2450; in assay [1] (setting [6]), 1880. The z-score is 5.49 (active) in assay [2] (setting [7]) and -1.88 in assay [2] (setting [8]).

As to `COc1ccc(S(=O)(=O)N(C(C)=O)c2ccccc2C=Cc2cc[n+]([O-])cc2)cc1`, the fold change in assay [1] (setting [3]) was 1.18 (inactive); in assay [1] (setting [4]) it was 0.723. The cell count came to 1240 in assay [1] (setting [5]) and 1050 in assay [1] (setting [6]). Further, the figures for the z-score in assay [2] (setting [7]) and in assay [2] (setting [8]) were 0.938 (inactive) and -0.247, respectively.

`OCC(O)C(O)CO` (stereo not given): the fold change in assay [1] (setting [3]) was 0.967 (inactive); in assay [1] (setting [4]), 0.463. Besides, the cell count worked out at 8430 in assay [1] (setting [5]) and 8720 in assay [1] (setting [6]). For the same compound, the z-score in assay [2] (setting [7]) was -0.193 (inactive); in assay [2] (setting [8]), -0.162.

Consider `O=C(CS(=O)Cc1ccco1)NCC=CCOc1cc(CN2CCCCC2)ccn1` (stereo not given), for which the fold change was 0.878 (inactive) in assay [1] (setting [3]) and 0.735 in assay [1] (setting [4]). In addition, the cell count in assay [1] (setting [5]) was 8120; in assay [1] (setting [6]), 9240. Also, the z-score in assay [2] (setting [7]) was -0.242 (inactive); in assay [2] (setting [8]), -0.613.

`CC(C)(F)CC(NC(c1ccc(-c2ccc(S(C)(=O)=O)cc2)cc1)C(F)(F)F)C(=O)NC1(C#N)CC1` (stereo not given): the fold change in assay [1] (setting [3]) was 0.826 (inactive); in assay [1] (setting [4]), 0.999. Also, the cell count in assay [1] (setting [5]) was found to be 7020; in assay [1] (setting [6]) it was 8500. The z-score in assay [2] (setting [7]) is -0.379 (inactive); in assay [2] (setting [8]), -0.123.

As to `OC(COc1cccc2ncccc12)CN1CCN(C2c3ccccc3C3C(c4ccccc42)C3(F)F)CC1` (stereo not given), the fold change in assay [1] (setting [3]) was 1.04 (inactive); in assay [1] (setting [4]) it was 0.683. Moreover, the cell count was 5300 in assay [1] (setting [5]) and 5090 in assay [1] (setting [6]). Moreover, the z-score in assay [2] (setting [7]) was -0.428 (inactive); in assay [2] (setting [8]) it was 0.74.

As for `NS(=O)(=O)c1ccc(NC(=O)Nc2ccc(F)cc2)cc1`, the fold change in assay [1] (setting [3]) is 0.971 (inactive); in assay [1] (setting [4]), 0.438. The cell count in assay [1] (setting [5]) is 8130; in assay [1] (setting [6]), 8360. In addition, the values for the z-score in assay [2] (setting [7]) and in assay [2] (setting [8]) were -0.152 (inactive) and -0.0443, respectively.

For the compound `CN(C)c1cc(NC(=O)CNC(C)(C)C)c(O)c2c1C[C@H]1C[C@H]3C(N(C)C)C(=O)C(C(N)=O)=C(O)[C@@]3(O)C(=O)C1=C2O` (stereo not given in full), the figures for the fold change in assay [1] (setting [3]) and in assay [1] (setting [4]) were 0.917 (inactive) and 1.11, respectively. In addition, the cell count came out at 8200 in assay [1] (setting [5]) and 8950 in assay [1] (setting [6]). For the same compound, the z-score in assay [2] (setting [7]) is -0.43 (inactive); in assay [2] (setting [8]) it was 0.225.

Take `Cc1ccc(-n2sc(=O)n(Cc3ccc(F)cc3)c2=O)cc1`: the fold change is 0.959 (inactive) in assay [1] (setting [3]) and 0.337 in assay [1] (setting [4]). Besides, the cell count was 8430 in assay [1] (setting [5]) and 8790 in assay [1] (setting [6]). The z-score in assay [2] (setting [7]) was -0.268 (inactive); in assay [2] (setting [8]), -0.132.

Take `N#CC1CCCN1C(=O)CNC12CC3CC(CC(O)(C3)C1)C2` (stereo not given): the fold change in assay [1] (setting [3]) was 0.959 (inactive); in assay [1] (setting [4]) it was 0.68. Moreover, the cell count in assay [1] (setting [5]) came to 8400; in assay [1] (setting [6]) it was 8750. For the same compound, the z-score was -0.00674 (inactive) in assay [2] (setting [7]) and 0.11 in assay [2] (setting [8]).

Turning to `O=C(CSc1nc2c(c(=O)n1-c1ccccc1)SCC2)Nc1ccc(-c2ccccc2)cn1`, the fold change was 0.945 (inactive) in assay [1] (setting [3]) and 0.349 in assay [1] (setting [4]). Moreover, the cell count in assay [1] (setting [5]) came to 7310; in assay [1] (setting [6]), 7740. Besides, the results for the z-score in assay [2] (setting [7]) and in assay [2] (setting [8]) were -0.49 (inactive) and 0.404, respectively.

Consider `COc1cc(C2c3cc4c(cc3C(OC3OC5COC(c6cccs6)OC5C(O)C3O)C3COC(=O)[C@H]23)OCO4)cc(OC)c1O` (stereo not given in full), for which the fold change in assay [1] (setting [3]) was 1.06 (inactive); in assay [1] (setting [4]), 0.936. The cell count was 1550 in assay [1] (setting [5]) and 1460 in assay [1] (setting [6]). Besides, the z-score in assay [2] (setting [7]) was 0.486 (inactive); in assay [2] (setting [8]), 0.638.

In the case of `CC[C@]1(O)C[C@@H]2CN(CCc3c([nH]c4ccccc34)[C@@](C(=O)OC)(c3cc4c(cc3OC)N(C=O)[C@@H]3[C@@]45CCN4CC=C[C@@](CC)(C(OC(C)=O)[C@]3(O)C(=O)OC)[C@H]45)C2)C1` (stereo not given in full), the fold change in assay [1] (setting [3]) was 1.22 (inactive); in assay [1] (setting [4]), 0.801. The cell count in assay [1] (setting [5]) was found to be 1340; in assay [1] (setting [6]), 1100. Moreover, the z-score is 0.317 (inactive) in assay [2] (setting [7]) and -1.38 in assay [2] (setting [8]).

For `O=c1[nH]c(=O)n(C2CC(O)C(CO)O2)cc1C(F)(F)F` (stereo not given), the fold change was 1.15 (inactive) in assay [1] (setting [3]) and 0.574 in assay [1] (setting [4]). Moreover, the cell count in assay [1] (setting [5]) was 1670; in assay [1] (setting [6]), 1450. Besides, the z-score in assay [2] (setting [7]) is -0.198 (inactive); in assay [2] (setting [8]) it was -0.513.

In the case of `C=C1C(=CC=C2CCC[C@]3(C)C(C(C)CCCC(C)C)CC[C@@H]23)CC(O)CC1O` (stereo not given in full), the fold change in assay [1] (setting [3]) was 0.908 (inactive); in assay [1] (setting [4]), 0.753. For the same compound, the cell count in assay [1] (setting [5]) came out at 6380; in assay [1] (setting [6]), 7020. Moreover, the z-score in assay [2] (setting [7]) was 0.162 (inactive); in assay [2] (setting [8]), 0.335.
